Bioassay records from PubChem.
A selection: hits, their analogues and other compounds. The true share with any hit is near 1.6%.
PERK inhibitor: blocks human PERK kinase; Q9NZJ5; CHO PERK-DD fusion, SEAP luminescence translation reporter; inhibition, % at 5.6 µM; hit rate 0.17% among 220,000;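 active = inhibition above the mean inhibition of all tested compounds plus 3 SD, set separately per screening campaign, cut at about 2.9% in these data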;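 note: PERK kinase domain activated by AP20187 dimerizer at 100 nM; 0% = DMSO with dimerizer and 100% = rapamycin at 8.4 µM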
MLLE-PAM2 inh: inhibitors of microRNA-mediated deadenylation, human PABP1 MLLE binding; P11940; GST-MLLE / FITC-PAM2 fluorescence polarization; inhibition, % at 20 µM; hit rate 0.36% among 360,000; in the data active = inhibition above about 35%, passing the limit was not always enough;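 note: plate controls were DMSO wells with GST-MLLE for no effect and wells lacking GST-MLLE protein for full effect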
eIF4E 4G PPI: inhibitors of eIF4E and eIF4G interaction in translation initiation; inhibition, % at 21.7 µM; TR-FRET eIF4E-eIF4GI(517-606) binding, 2 h; P63073+Q04637; hit rate 0.37% among 220,000; AID 782;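 active = inhibition above about 30%, limit read from the data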;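 note: 0% = full FRET control wells and 100% = background wells lacking eIF4GI fragment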
Target sequence (P63073 whole entry, looked up, the tested form may be a part): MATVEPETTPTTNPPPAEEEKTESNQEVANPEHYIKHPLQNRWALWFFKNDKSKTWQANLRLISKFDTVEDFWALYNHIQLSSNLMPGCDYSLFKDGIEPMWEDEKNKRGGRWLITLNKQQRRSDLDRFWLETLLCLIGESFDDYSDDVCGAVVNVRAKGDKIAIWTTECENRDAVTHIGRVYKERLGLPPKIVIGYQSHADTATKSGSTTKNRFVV
Target sequence (Q04637 whole entry, looked up, the tested form may be a part): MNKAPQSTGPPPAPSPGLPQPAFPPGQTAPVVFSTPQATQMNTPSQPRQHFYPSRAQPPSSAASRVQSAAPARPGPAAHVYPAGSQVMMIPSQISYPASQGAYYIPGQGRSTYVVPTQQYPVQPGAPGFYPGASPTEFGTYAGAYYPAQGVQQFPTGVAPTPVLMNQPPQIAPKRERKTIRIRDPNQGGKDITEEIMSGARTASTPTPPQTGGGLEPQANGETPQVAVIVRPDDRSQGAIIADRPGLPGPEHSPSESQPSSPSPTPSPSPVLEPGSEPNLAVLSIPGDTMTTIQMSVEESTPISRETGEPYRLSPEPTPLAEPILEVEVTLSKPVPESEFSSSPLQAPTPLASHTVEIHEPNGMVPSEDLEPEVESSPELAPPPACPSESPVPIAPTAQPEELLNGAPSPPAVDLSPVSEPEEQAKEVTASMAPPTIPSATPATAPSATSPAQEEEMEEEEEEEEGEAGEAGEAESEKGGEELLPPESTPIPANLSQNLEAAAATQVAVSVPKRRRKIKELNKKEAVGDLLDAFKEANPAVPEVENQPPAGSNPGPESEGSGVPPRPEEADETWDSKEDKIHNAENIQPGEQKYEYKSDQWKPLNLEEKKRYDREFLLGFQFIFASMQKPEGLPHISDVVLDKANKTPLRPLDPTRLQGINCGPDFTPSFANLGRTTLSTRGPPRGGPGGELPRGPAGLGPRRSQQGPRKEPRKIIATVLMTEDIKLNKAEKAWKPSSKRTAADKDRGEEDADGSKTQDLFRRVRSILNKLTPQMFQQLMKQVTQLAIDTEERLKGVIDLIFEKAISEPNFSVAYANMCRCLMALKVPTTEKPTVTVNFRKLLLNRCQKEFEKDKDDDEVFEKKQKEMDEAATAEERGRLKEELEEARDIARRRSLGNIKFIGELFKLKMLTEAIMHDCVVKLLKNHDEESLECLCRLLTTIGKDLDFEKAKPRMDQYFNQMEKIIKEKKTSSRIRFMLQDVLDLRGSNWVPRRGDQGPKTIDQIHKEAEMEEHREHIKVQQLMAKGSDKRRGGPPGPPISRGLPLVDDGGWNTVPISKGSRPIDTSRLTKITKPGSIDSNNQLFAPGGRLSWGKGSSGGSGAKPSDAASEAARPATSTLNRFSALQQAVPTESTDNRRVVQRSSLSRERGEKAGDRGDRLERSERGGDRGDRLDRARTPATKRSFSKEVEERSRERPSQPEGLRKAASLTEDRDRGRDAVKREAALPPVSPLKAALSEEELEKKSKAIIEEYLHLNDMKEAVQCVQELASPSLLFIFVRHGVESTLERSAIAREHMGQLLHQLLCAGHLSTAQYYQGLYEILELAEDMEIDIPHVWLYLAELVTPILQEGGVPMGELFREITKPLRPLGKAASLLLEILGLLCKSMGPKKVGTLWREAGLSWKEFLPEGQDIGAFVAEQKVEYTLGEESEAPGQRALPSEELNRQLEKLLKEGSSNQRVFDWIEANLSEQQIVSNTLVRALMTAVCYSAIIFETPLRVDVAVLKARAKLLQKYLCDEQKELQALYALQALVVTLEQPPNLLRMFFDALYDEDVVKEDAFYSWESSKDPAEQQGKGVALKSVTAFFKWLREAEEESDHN
PABP FP inh: blocks human PABP binding to poly(A) RNA; inhibition, % at 35 µM; fluorescence polarization; hit rate 1% among 290,000; P11940;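 note: calls also rest on retests at 20 µM and on dose response follow-up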
eIF4H FP inh: inhibitors of RNA binding by human eIF4H; Q15056; eIF4H fluorescence polarization binding assay; inhibition, % at 35 µM; hit rate 0.94% among 290,000;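 note: calls also rest on retests at 20 µM and on dose response follow-up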
* = called active by the depositor; ? = inconclusive; . = no result given; + = active, no number; ! = a repeat was not active; [ ] = another dose, or the depositor's remark. Unless noted, the rule behind the calls is not given here.

SMILES | PERK inhibitor | MLLE-PAM2 inh | eIF4E 4G PPI | PABP FP inh | eIF4H FP inh
CN(C)c1c(N)[nH]c2c(c1=O)c(=O)n(C)c(=O)n2C | 0 | -5 | -6 | -9 | 47
COc1ccc(Sc2ccccc2CN(C)C)cc1OC | 0 | 18 | 3 | -5 | -4
Cc1ccc(SCC(=O)Nc2ccc(-c3nnc(-c4ccco4)o3)cc2)cc1 | 1 | 9 | -7 | 79* | 58*
CC(=O)c1ccc(-n2c(-c3cc(-c4ccco4)[nH]n3)n[nH]c2=S)cc1 | 0 | -21 | -5 | 22 | 56
COc1cc(/C=N/OCC(=O)Nc2ccc(OC(F)F)cc2)ccc1OCc1ccccc1 | 0 | -57 | -1 | 0 | 66*
Cc1cc(NC(=O)CSc2ccccc2)no1 | 0 | 30 | 66* | -2 | -11
Cc1ccc(CNC(=O)Cc2ccc(-n3cccc3)cc2)cc1 | -1 | 4 | 2 | 2 | 11
C=C(C)C(=O)Nc1cccc(C2=NOC3(C2)C[C@@H](C(N)=O)N(C(=O)/C(C)=C/C)C3)c1 (stereo partly drawn) | . | -2 | 10 | 58* | 83*
CCCCc1c(CCC)c(=N)c2ccccc2n1C | -1 | -107 | -1 | 58* | 2
O=C(CCC(=O)N1CCN(c2ccccc2)CC1)Nc1nnc(C2CCCCC2)s1 | 0 | 3 | 6 | -8 | 11
NC(=S)n1[nH]c(-c2ccc([N+](=O)[O-])cc2)c(N=Nc2ccccc2[N+](=O)[O-])c1=O | 0 | 32 | -19 | -31 | 38
O=C1/C(=C/c2ccc(O)cc2)SC(=S)N1CC1CCCO1 (stereo not drawn) | 1 | -128 | 9 | 55* | 96
COc1ccc(C(=O)NC2CCN(S(=O)(=O)c3ccccc3)CC2)cc1 | . | -8 | . | 4 | 6
O=C(NC(N1CCCC1)C(Cl)(Cl)Cl)c1ccccc1 (stereo not drawn) | 1 | 7 | 8 | -8 | 8
O=C(O)c1ccc(-n2c(-c3cc(-c4ccco4)[nH]n3)n[nH]c2=S)cc1 | 1 | 1 | 14 | 61* | 87*
CN1C(=O)c2ccccc2Sc2ccc(NC(=O)N3CCOCC3)cc21 | 1 | -1 | -3 | 11 | -5
CCc1ccc(NC(=O)C(=O)NNC(=O)c2ccc(OC)cc2)cc1 | . | 10 | . | 5 | 6
CC(C)OCCCNC(=O)C1CCN(S(=O)(=O)N2CCCCC2)CC1 | 0 | 13 | 1 | -6 | 1
Cc1csc(=O)n1CCC(=O)OCC(=O)NNC(=O)c1ccc(Cl)cc1 | . | 45* | . | . | .
CCc1[nH]c(=O)c(C#N)c2c1CCCC2 | -1 | 3 | . | 10 | -1
S=c1nccc(-c2ccc3c(c2)CCO3)[nH]1 | 0 | 20 | 0 | -4 | -14
O=C(COC(=O)c1ccc2c(c1)OCO2)Nc1nc(-c2ccccc2)cs1 | 1 | -2 | -4 | 61* | 2
COc1ccccc1CP(=O)(c1ccccc1)c1ccccc1 | -1 | 11 | 3 | 110 | +
CCSc1nc2sc3c(c2c(=O)n1CC)CCC3 | . | 3 | . | -5 | 13
COc1ccccc1N1CCN(CC(O)COCCOc2ccc(Br)cc2)CC1 (stereo not drawn) | -1 | 12 | -1 | 6 | 2
SMILES | PERK inhibitor | MLLE-PAM2 inh | eIF4E 4G PPI | PABP FP inh | eIF4H FP inh
CCCCCCCc1c(C)nc(N2CCOCC2)[nH]c1=O | 0 | -9 | 4 | 12 | -1
CN(C)CCOC(c1ccccc1)c1ccccc1 | 0 | -6 | 4 | 98 | 1.6*!
Cc1cc(C)cc(-n2cccc2/C=C2/C(=N)N3C(=NC2=O)SN=C3S(C)(=O)=O)c1 | 1 | -36 | 13 | 79* | 29*
Cc1nc2c(c(=O)n1CCC1=CCCCC1)c1nc3ccccc3nc1n2/N=C/c1ccccc1 | 0 | -17 | -3 | -2 | -5
COc1ccc(-c2cc(C(=O)N3CCCCCC3)c3ccccc3n2)c(OC)c1 | . | 19 | . | 48* | 84*
CCCCc1c(C)nc2c(OC)cccc2c1SCC(=O)O | 4.2* | -10 | 2 | 4 | -2
CC(C)COc1ccc(-c2nn(-c3ccccc3)cc2/C=C2/SC(=S)N(CC(=O)O)C2=O)cc1 | . | -2 | . | 12 | 93*
Nc1nnc(CC(=O)N2CCCCC2)s1 | 1 | 16 | 46* | -2 | -7
Nc1ccc(N2CCOCC2)c(Cl)c1 | 1 | -18 | -5 | 0 | 5
COc1cc(CCC(=O)Nc2ccc(S(=O)(=O)NC3=NCCCCC3)cc2)cc(OC)c1OC | 0 | -80 | 2 | 78 | +
Cc1cccc(CS(=O)(=O)Cc2ccc(C(=O)NC3CCCCC3)o2)c1 | . | 0 | . | . | .
O=C(/C=C/c1ccco1)NC(=S)Nc1ccc(Cl)cn1 | 0 | -30 | 3 | 37* | 71
O=C(O)c1cccc2c1C(=O)c1ccc(N3CCCC3)cc1S2(=O)=O | . | 10 | . | . | .
COC(=O)c1cncn1Cc1ccccc1 | . | -9 | . | . | .
CN(C)CCOC(c1ccccc1)c1ccccc1 (tested in a mixture with another compound) | 1 | -22 | 5 | 4 | 3
O=C1C(=Cc2ccco2)C(=O)c2ccccc21 | 0 | 28 | 4 | -6 | 38
Cc1ccc(S(=O)(=O)NCCCNS(=O)(=O)c2ccc(C)cc2)cc1 | . | 5 | . | . | .
CCOc1ccc2oc(=O)cc(CN3CCOCC3)c2c1 | . | -5 | . | -6 | -9
O=C(CCN1C(=O)C2C3C=CC(C3)C2C1=O)Nc1ccccn1 (stereo not drawn) | 0 | 8 | 47* | -4 | 2
O=C(COc1ccccc1)Nc1nnc(-c2ccco2)o1 | 3 | 4 | 0 | + | 56
CCCCCCn1ccc(=N)cc1 | 1 | 7 | 14 | 7 | -6
Cc1ccc(NC(=O)Nc2nnc(CSCCOc3ccc(Cl)cc3)s2)cc1 | 1 | -30 | -5 | + | 84
COc1ccc(-n2nnnc2SCC(=O)c2ccc3c(c2)OCCO3)c(OC)c1 | 4.0* | -18 | -1 | -2 | 0
NC(=O)c1ccc(N2CCC(C(N)=O)CC2)c([N+](=O)[O-])c1 | 1 | 4 | -7 | 68* | 93*
FC(F)(F)c1ccc2c(c1)NCC1CCCN21 (stereo not drawn) | 2 | -8 | 7 | 23* | 53*
Cc1ccc(NCc2nc3ccccc3n2C)c(C)c1 | . | 3 | . | 4 | -2
COc1cccc(-n2c(N)c(C#N)c3ccc([N+](=O)[O-])cc3c2=O)c1 | 0 | . | 4 | 2 | 1
O=C(N/N=C/c1ccc(OC(=O)c2ccc(Br)cc2)cc1)c1ccncc1 | . | -6 | . | -17 | 79*
COc1cc(C(=O)N/N=C/c2ccc(OC(=O)c3ccccc3)c(OC)c2)ccc1O | . | -1 | . | -6 | 4
CC(=O)OCCCn1c(C)[n+](C)c2cc(Cl)c(Cl)cc21 | 0 | -137 | 24 | 49 | -16
